Reference: PubChem BioAssay AID624405 (Broad Institute, 2012)
Out of some 1,900 compounds screened, about 250 (13%) were called active. Inconclusive results (about 4%) are left out.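 The calls were made as follows: active = fitted curve reaches 40% rescue activity at or below the top valid dose, in every test run; inconclusive = test runs disagree, some active and some inactive; inactive = every run misses the threshold or moves the wrong way.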 A selection follows. Measured potencies and affinities stand elsewhere.

experiment: rescue of simvastatin-induced ATP loss – cell-based, C2C12 myotubes, ATP luminescence, cherry pick, dose response (AID 624405); settings: 48 h, scaled: DMSO wells 0, geranylgeraniol wells 100; series mostly up to 19.5 µM;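 also: myotubes are challenged with simvastatin at 10 µM to lower ATP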

Row | SMILES | outcome
1 | COc1ccc(S(=O)(=O)Nc2ccc3c(c2)C(=O)N([C@H](C)CO)C[C@@H](C)[C@H](CN(C)S(=O)(=O)c2ccc(F)cc2)OCCCC[C@@H](C)O3)cc1 | inactive
2 | CCn1c(CSc2nc3ccccc3[nH]2)n[nH]c1=S | inactive
3 | COc1ccc(S(=O)(=O)Nc2ccc3c(c2)CC(=O)N([C@@H](C)CO)C[C@@H](C)[C@H](CN(C)Cc2ccc(Oc4ccccc4)cc2)O3)cc1 | inactive
4 | COc1cc(C)c(C(C)C)cc1S(=O)(=O)NCCCn1ccnc1 | inactive
5 | COC(=O)c1sc(S(=O)(=O)Nc2ccc3cn[nH]c3c2)c(C(=O)OC)c1C | inactive
6 | C[C@H](CO)N1C[C@H](C)[C@H](CN(C)S(=O)(=O)c2ccccc2)OCCCC[C@H](C)Oc2ccc(NS(C)(=O)=O)cc2C1=O | inactive
7 | COc1ccc(-n2c(SCC(=O)N3CCCCC3)nc(O)cc2=O)cc1 | inactive
8 | CCOC(=O)N1CCN(C(=O)C2CC(c3ccccc3OC)=NO2)CC1 (configuration not stated) | inactive
9 | COc1cc2oc3ccccc3c2cc1N(CC(=O)N1CCCCC1)S(=O)(=O)c1ccc(C)cc1 | inactive
10 | Cn1ncc(Cl)c1C(=O)Nc1cccnc1 | inactive
11 | O=C(O)C1CCCCC1C(=O)Nc1ccccn1 (configuration not stated) | inactive
12 | CCCCCCC(=O)N1CCN(c2cc3c(cc2F)c(=O)c(C(=O)O)cn3CC)CC1 | inactive
13 | CC1CCN(C(=O)c2cc(F)c(F)cc2Cl)CC1 | inactive
14 | CCOc1ccccc1Nc1nc(N)nc(Cl)c1CC | inactive
15 | O=C(NCc1cccnc1)C1CC(=O)N(CCc2ccccc2)C1 (configuration not stated) | inactive
16 | CCOC(=O)N1CCN(c2c(N3CCN(c4cc(C)ccc4C)CC3)c(=O)c2=O)CC1 | inactive
17 | C[C@H]1CN([C@@H](C)CO)C(=O)c2cccc(NS(=O)(=O)c3cccs3)c2O[C@@H]1CN(C)Cc1ccc(Oc2ccccc2)cc1 | inactive
18 | C[C@H](CO)N1C[C@H](C)[C@@H](CN(C)Cc2ccc3c(c2)OCO3)Oc2ccc(NS(=O)(=O)c3ccc(F)cc3)cc2CC1=O | inactive
19 | COc1ccc(OC)c(CNC(=O)C2CCCN(c3nc4ccccc4o3)C2)c1 (configuration not stated) | inactive
20 | CCCS(=O)(=O)N1CCCC(C(=O)N2CCN(c3ccccc3)CC2)C1 (configuration not stated) | inactive
21 | CN(C)c1nc(Oc2ccc(C(=O)OCC(=O)Nc3ccccc3)cc2)nc(N(C)C)n1 | inactive

Row | SMILES | outcome
22 | COc1ccc(C#Cc2ccc3c(c2)O[C@H](CN(C)C(=O)Nc2cccc(OC)c2)[C@@H](C)CN([C@H](C)CO)S3(=O)=O)cc1 | inactive
23 | C[C@H](CO)N1C[C@H](C)[C@H](CN(C)C(=O)Cc2ccccc2)OCCCC[C@H](C)Oc2ccc(NC(=O)Nc3ccc(C(F)(F)F)cc3)cc2C1=O | inactive
24 | Cc1csc2nc(CNC(=O)c3cccc(C(F)(F)F)c3)cn12 | inactive
25 | O=C(NCC(=O)N(Cc1cccs1)C(C(=O)NC1CCCCC1)c1cccnc1)c1ccco1 (configuration not stated) | inactive
26 | O=C(Nc1ccccc1Cl)N1C[C@H]2[C@@H](c3ccccc31)[C@@H](CO)N2Cc1ccccc1 | inactive
27 | COc1ccc(N2C(=O)CSC23C(=O)Nc2ccccc23)cc1 (configuration not stated) | inactive
28 | C[C@@H]1CCCCO[C@H](CN(C)S(=O)(=O)c2ccc(Cl)cc2)[C@H](C)CN([C@H](C)CO)C(=O)c2cc(NS(C)(=O)=O)ccc2O1 | inactive
29 | C[C@H](CO)N1C[C@H](C)[C@@H](CN(C)Cc2ccc(C(F)(F)F)cc2)Oc2ccc(NC(=O)C3CCCCC3)cc2CC1=O | inactive
30 | N#Cc1ccc(C(=O)NCC(c2ccco2)N2CCCCC2)cc1 (configuration not stated) | inactive
31 | CC(C)(C)n1nnnc1C(c1cccnc1)N1CCN(c2ccccc2F)CC1 (configuration not stated) | inactive
32 | CCOC(=O)c1sc(NCC2CCCO2)nc1C (configuration not stated) | inactive
33 | Cc1noc(C)c1S(=O)(=O)Nc1cccc2c1O[C@@H](CN(C)S(C)(=O)=O)[C@@H](C)CN([C@H](C)CO)C2=O | inactive
34 | C[C@@H]1CN([C@@H](C)CO)C(=O)c2cccc(NC(=O)c3ccc(-c4nccs4)cc3)c2O[C@@H]1CN(C)Cc1ccc(C(F)(F)F)cc1 | inactive
35 | COc1cc(OC)cc(C(=O)NCc2cccnc2)c1 | inactive
36 | CC(C)(C)C(=O)Nc1ccc(C(=O)NCc2cccnc2)cc1 | inactive
37 | CCOC(=O)c1nnc(-c2ccc(C)cc2)nc1Sc1ccc(Cl)cc1 | inactive
38 | COc1cnc(N(C)C)nc1Sc1ccc(Cl)cc1 | inactive
39 | COc1ccc(S(=O)(=O)Nc2ccc3c(c2)C(=O)N([C@@H](C)CO)C[C@@H](C)[C@H](CN(C)S(=O)(=O)c2ccc(F)cc2)OCCCC[C@@H](C)O3)cc1 | inactive
40 | COc1ccc(C(=O)c2nc3c(n2O)CCCC3)cc1OC | inactive
41 | Cc1ccc2nc(-c3cccc(NC(=O)c4ccc5c(c4)OCCO5)c3)oc2c1 | inactive
42 | Cc1ccc(-c2csc(-c3c[nH]c4ccccc34)n2)cc1 | inactive

Row | SMILES | outcome
43 | COc1ccc(-c2noc(CCCC(=O)NCCc3ccccc3)n2)cc1OC | inactive
44 | CC(C)NC(=O)N(C)C[C@@H]1Oc2ccc(NC(=O)Nc3cccc4ccccc34)cc2CC(=O)N([C@@H](C)CO)C[C@@H]1C | inactive
45 | O=C(NCC(=O)N(Cc1ccccc1)C(C(=O)NC1CCCCC1)c1ccco1)c1ccco1 (configuration not stated) | inactive
46 | COc1ccc(CNS(=O)(=O)c2ccc3c(c2)CCN3C(=O)C2CCC2)cc1 | inactive
47 | COc1ccc(CNC(=O)C2CCCN(S(=O)(=O)c3ccc4c(c3)CCCN4C(C)=O)C2)cc1 (configuration not stated) | inactive
48 | C[C@@H]1CCCCO[C@@H](CN(C)S(=O)(=O)c2ccc(Cl)cc2)[C@H](C)CN([C@@H](C)CO)C(=O)c2cc(NS(C)(=O)=O)ccc2O1 | inactive
49 | CC(C)COc1nc2ccccc2c(=O)n1OCC(=O)O | inactive
50 | CC(C)C#Cc1ccc2c(c1)O[C@@H](CN(C)C(=O)C1CCC1)[C@@H](C)CN([C@@H](C)CO)S2(=O)=O | inactive
51 | NNC(=O)c1nn(-c2ccc(Cl)cc2)cc1O | inactive
52 | COc1ccc(-n2cnc3cc(NCc4cccs4)ccc32)cc1 | inactive
53 | C[C@H](CO)N1C[C@H](C)[C@@H](CN(C)Cc2ccc(Cl)c(Cl)c2)Oc2ccc(NC(=O)CCC(F)(F)F)cc2CC1=O | inactive
54 | Cc1ccc(S(=O)(=O)n2nc(-c3ccco3)nc2SCc2ccccc2)cc1 | inactive
55 | O=S(=O)(NCC1CCN(S(=O)(=O)c2ccccc2)CC1)c1ccccc1 | inactive
56 | CCOC(=O)[C@H]1[C@H]2COc3ccc(Cl)cc3[C@@H]2N2C(=O)c3ccccc3NC(=O)[C@@]12C | inactive
57 | Cc1nc2ccc(S(=O)(=O)NCC(=O)N3CCCC(C)C3)cc2s1 (configuration not stated) | inactive
58 | O=C(CNS(=O)(=O)c1ccc(Br)s1)N1CCN(c2ncccn2)CC1 | inactive
59 | C[C@H]1CN([C@@H](C)CO)C(=O)Cc2cc(NC(=O)CCC(F)(F)F)ccc2O[C@@H]1CN(C)Cc1ccc(Oc2ccccc2)cc1 | inactive
60 | COc1ccc(CNC(=O)CCOc2ccc(C(C)(C)C)cc2)cc1 | inactive
61 | COc1ccc(CCNC(=O)c2ccc(N3CCCC3=O)cc2)cc1 | inactive
62 | Cc1ccc(Cl)cc1NC(=O)COC(=O)CC1CC2CCC1C2 (configuration not stated) | inactive
63 | COc1cccc(S(=O)(=O)N(C)C[C@H]2OCc3ccccc3-c3c(n(C)c4ccccc34)C(=O)N([C@H](C)CO)C[C@H]2C)c1 | inactive

Row | SMILES | outcome
64 | COc1ccc(CN(C)C[C@@H]2Oc3ccc(NS(=O)(=O)c4ccccc4)cc3CC(=O)N([C@H](C)CO)C[C@H]2C)cc1 | inactive
65 | CCOC(=O)N1CCN(c2ccccc2O)CC1 | inactive
66 | CCOC(=O)N1CCN(C2CC(=O)N(c3ccc(Oc4ccccc4)cc3)C2=O)CC1 (configuration not stated) | inactive
67 | C[C@@H]1CN([C@H](C)CO)C(=O)c2cc(NS(C)(=O)=O)ccc2O[C@@H](C)CCCCO[C@@H]1CN(C)Cc1ccc(Cl)c(Cl)c1 | inactive
68 | COc1ccc(C(=O)N2C[C@H]3[C@@H](c4ccccc42)[C@@H](CO)N3Cc2ccccc2)cc1 | inactive
69 | CCN(CC)c1nc(C#N)cc(-c2ccc(OC)cc2)n1 | inactive
70 | C[C@H](CO)N1C[C@H](C)[C@@H](CN(C)C(=O)Nc2ccccc2)Oc2ncc(C#CC3CCCC3)cc2C1=O | inactive
71 | C[C@H](CO)N1C[C@H](C)[C@@H](CN(C)C(=O)Nc2cccc3ccccc23)OCCCC[C@H](C)Oc2ccc(NC(=O)Nc3ccc4c(c3)OCO4)cc2C1=O | inactive
72 | Cc1ccc(S(=O)(=O)Nc2ccc3c(c2)C(=O)N([C@H](C)CO)C[C@@H](C)[C@H](CN(C)Cc2ccc(Cl)c(Cl)c2)O3)cc1 | inactive
73 | CCOC(=O)C1=C(C)Nc2ccccc2N=C1NC(=O)c1cccc(S(=O)(=O)N(C)C)c1 | inactive
74 | COc1ccc(C(=O)N2C[C@@H]3[C@H](c4ccccc42)[C@H](CO)N3Cc2ccccc2)cc1 | inactive
75 | COC(=O)C1(C(=O)OC)NOC2C(=O)N(c3ccc(Cl)cc3Cl)C(=O)C21 (configuration not stated) | inactive
76 | C[C@@H](NC(=O)C[C@@H]1CC[C@@H]2[C@H](COC[C@H](O)CN2Cc2ccc(C(F)(F)F)cc2)O1)c1ccccc1 | inactive
77 | COc1ccc(S(=O)(=O)Nc2ccc3c(c2)C(=O)N([C@H](C)CO)C[C@H](C)[C@H](CN(C)S(=O)(=O)c2ccc(F)cc2)OCCCC[C@H](C)O3)cc1 | inactive
78 | CCC(C)(CCNC(=O)Cc1ccccc1)c1ccccc1OC (configuration not stated) | inactive
79 | C[C@H](CO)N1C[C@H](C)[C@@H](CN(C)Cc2ccc(-c3ccccc3)cc2)Oc2ccc(NC(=O)CCCCCC(=O)Nc3ccccc3N)cc2CC1=O | inactive
80 | C[C@H]1CN([C@@H](C)CO)C(=O)Cc2cc(NC(=O)CCCCCC(=O)Nc3ccccc3N)ccc2O[C@@H]1CN(C)Cc1ccc(-c2ccccc2)cc1 | inactive
81 | C[C@H](CO)N1C[C@H](C)[C@@H](CN(C)Cc2ccc(-c3ccccc3)cc2)Oc2ccc(NC(=O)Cc3ccccc3)cc2CC1=O | inactive
82 | Cc1noc(C)c1S(=O)(=O)Nc1ccc2c(c1)C(=O)N([C@@H](C)CO)C[C@@H](C)[C@@H](CN(C)S(=O)(=O)c1ccc(Cl)cc1)OCCCC[C@H](C)O2 | inactive
